In PubChem BioAssay (EPA / NIEHS):
Records with an inconclusive call do not appear. A structure can be active in one record and inactive in another. Calls of active or inactive are those of the source. The calls were made as follows, unless noted: active = hit-call score of the fitted dose curve at least 0.9, where 1 is the maximum; inactive = score below 0.9.

Columns and labels:
[1] = read-out: Interleukin-8 (IL8), CXCL8 (gene 3576); experiment: BSK_3C_IL8: BioMAP Diversity Plus: 3C Assay for Interleukin-8 (IL8) Biomarker Activity (AID 2283020); settings: primary human endothelial cells (HUVEC); actives raise or lower the signal
Outline: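 IL-8 was measured by ELISA in HUVEC cultures 24 h after chemical dosing, with gain or loss of signal fitted relative to DMSO. Parallel SRB total-protein staining tracked overt cytotoxicity.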

[2] = read-out: Monokine induced gamma interferon (MIG), CXCL9 (gene 4283); experiment: BSK_3C_MIG: BioMAP Diversity Plus: 3C Assay for Monokine induced gamma interferon (MIG) Biomarker Activity (AID 2283021); settings: primary human endothelial cells (HUVEC); actives raise or lower the signal;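 as to AC50: MIG protein level measured by immunoassay in the treated endothelial cultures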
Outline: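 ELISA measurement of MIG in human umbilical vein endothelial cells 24 h after treatment. Cytotoxicity tracked by SRB staining in parallel cultures; gain or loss of signal fitted relative to DMSO.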

[3] = molecular target: human Vitamin D Receptor (VDR), VDR (gene 7421) (UniProt P11473); experiment: ATG_VDR_TRANS: Attagene TRANS-FACTORIAL HepG2 Assay for human Vitamin D Receptor (VDR) (AID 2283022; active = hit-call score of the fitted dose curve at least 0.9, where 1 is the maximum)
Sequence of human Vitamin D Receptor (VDR), VDR (gene 7421) (P11473 whole entry, looked up, the tested form may be a part): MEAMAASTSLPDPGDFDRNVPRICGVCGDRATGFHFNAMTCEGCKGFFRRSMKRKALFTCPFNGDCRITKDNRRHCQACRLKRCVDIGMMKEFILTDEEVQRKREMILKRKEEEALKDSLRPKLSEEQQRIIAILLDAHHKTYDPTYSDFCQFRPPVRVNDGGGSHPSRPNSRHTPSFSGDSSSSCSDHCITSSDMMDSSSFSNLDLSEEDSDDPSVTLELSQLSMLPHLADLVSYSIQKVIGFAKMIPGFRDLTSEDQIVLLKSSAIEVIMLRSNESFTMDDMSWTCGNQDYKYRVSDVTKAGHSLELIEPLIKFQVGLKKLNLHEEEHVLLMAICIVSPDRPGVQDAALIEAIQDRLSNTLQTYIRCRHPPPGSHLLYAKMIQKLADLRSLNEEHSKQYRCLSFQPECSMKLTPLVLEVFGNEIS
Outline: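 Transactivation by an exogenous VDR-Gal4 chimera in transiently transfected HepG2 cells was measured as reporter transcript level 24 hours after chemical treatment. RT-PCR products were analysed by capillary electrophoresis and fitted in the positive direction relative to DMSO.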

[4] = BSK_3C_SRB: Viability Assessment in the BioMAP Diversity Plus: 3C Assay (AID 2283023); settings: primary human endothelial cells (HUVEC);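 also: fitted both ways against DMSO so a hit may be signal rise or drop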
Outline: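 Cytotoxicity readout in parallel HUVEC 3C cultures: after 24 h compound exposure, cells fixed with 10% TCA, stained with 0.1% SRB and read at 560 nm. Gain or loss relative to DMSO fitted.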

[5] = read-out: Matrix Metallopeptidase 1 (MMP1), MMP1 (gene 4312); experiment: BSK_BE3C_MMP1: BioMAP Diversity Plus: BE3C Assay for Matrix Metallopeptidase 1 (MMP1) Biomarker Activity (AID 2283024); settings: primary human bronchial epithelial cells; actives raise or lower the signal
Outline: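 ELISA measurement of MMP-1 after 24 h compound exposure of primary human bronchial epithelial cells. Changes in either direction fitted relative to DMSO; parallel SRB staining checked overt cytotoxicity.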

[6] = BSK_3C_Vis: BioMAP Diversity Plus: 3C Assay for Morphology Visualization (AID 2283025); settings: primary human endothelial cells (HUVEC);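 also: fitted both ways so gain or loss versus DMSO counts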;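 as to AC50: light microscopy image of cell morphology used as background control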
Outline: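 Light-microscopy visualization of HUVEC cultures at 24 h post-treatment, with DMSO as baseline for bidirectional fitting.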

[7] = read-out: Pselectin, SELP (gene 6403); experiment: BSK_4H_Pselectin: BioMAP Diversity Plus: 4H Assay for Pselectin Biomarker Activity (AID 2283026); settings: primary human endothelial cells (HUVEC); actives raise or lower the signal
Outline: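 ELISA of surface P-selectin on HUVEC, 24 h after dosing, with parallel SRB staining (0.1% after 10% TCA fixation, 560 nm) for overt cytotoxicity. Activity fitted in both directions relative to DMSO.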

[8] = BSK_4H_SRB: Viability Assessment in the BioMAP Diversity Plus: 4H Assay (AID 2283027); settings: primary human endothelial cells (HUVEC);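 also: cells exposed to compound for 24 h before staining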;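 as to AC50: curves fitted both ways versus DMSO so AC50 may be loss or gain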
Outline: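 Cytotoxicity readout: sulforhodamine B (0.1%) staining of total protein after 10% TCA fixation, measured at 560 nm in human umbilical vein endothelium at 24 h. DMSO set the baseline; fitting was bidirectional.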

[9] = BSK_BE3C_SRB: Viability Assessment in the BioMAP Diversity Plus: BE3C Assay (AID 2283028); settings: primary human bronchial epithelial cells;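 as to AC50: fitted both ways so AC50 may mark signal gain or loss versus DMSO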
Outline: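 Cytotoxicity read-out: SRB (0.1%) staining of TCA-fixed (10%) human lung bronchial epithelial cells, absorbance 560 nm, 24 h post-dosing. Curves fitted both directions relative to DMSO.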

[10] = read-out: Thrombomodulin, THBD (gene 7056); experiment: BSK_3C_Thrombomodulin: BioMAP Diversity Plus: 3C Assay for Thrombomodulin Biomarker Activity (AID 2283029); settings: primary human endothelial cells (HUVEC); actives raise or lower the signal
Outline: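 ELISA measurement of thrombomodulin on HUVEC surface 24 h after chemical dosing; activity fitted in both directions relative to DMSO vehicle.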

[11] = read-out: Urokinase-type plasminogen activator receptor (uPAR), PLAUR (gene 5329); experiment: BSK_4H_uPAR: BioMAP Diversity Plus: 4H Assay for Urokinase-type plasminogen activator receptor (uPAR) Biomarker Activity (AID 2283030); settings: primary human endothelial cells (HUVEC); actives raise or lower the signal
Outline: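 uPAR level read by ELISA on HUVEC cultures (BioMAP 4H) 24 h post-dosing, analyzed for gain or loss relative to DMSO. Parallel SRB staining assessed overt cytotoxicity.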

[12] = read-out: Vascular endothelial growth factor receptor 2 (Homo sapiens) (UniProt P35968); experiment: BSK_4H_VEGFRII: BioMAP Diversity Plus: 4H Assay for Vascular endothelial growth factor receptor 2 (VEGFR2) Biomarker Activity (AID 2283031); settings: primary human endothelial cells (HUVEC); actives raise or lower the signal;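 as to AC50: cell-surface VEGFR2 protein level quantified by ELISA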
Outline: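 Measured by ELISA after 24 h of compound treatment: VEGFR2 on primary human umbilical vein endothelial cells, fitted in both directions relative to DMSO. Parallel cultures received SRB staining (560 nm) for overt cytotoxicity.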

[13] = read-out: Human Leukocyte Antigen - DR isotype (HLADR), HLA-DRA (gene 3122); experiment: BSK_BE3C_HLADR: BioMAP Diversity Plus: BE3C Assay for Human Leukocyte Antigen - DR isotype (HLADR) Biomarker Activity (AID 2283032); settings: primary human bronchial epithelial cells; actives raise or lower the signal
Outline: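 Cell-surface HLA-DR ELISA readout at 24 h after dosing in the BE3C primary human lung bronchial epithelial system; gain or loss of signal against DMSO, with parallel sulforhodamine B staining of total protein for overt cytotoxicity.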

[14] = read-out: Vascular cell adhesion molecule 1 (VCAM1), VCAM1 (gene 7412); experiment: BSK_4H_VCAM1: BioMAP Diversity Plus: 4H Assay for Vascular cell adhesion molecule 1 (VCAM1) Biomarker Activity (AID 2283033); settings: primary human endothelial cells (HUVEC); actives raise or lower the signal
Outline: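 VCAM-1 ELISA read 24 h after chemical dosing of HUVEC in the BioMAP 4H system, with gain or loss of signal fitted relative to DMSO. Parallel SRB staining (560 nm) checked overt cytotoxicity.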

[15] = read-out: Interferon-gamma inducible Protein 10 (IP10), CXCL10 (gene 3627); experiment: BSK_BE3C_IP10: BioMAP Diversity Plus: BE3C Assay for Interferon-gamma inducible Protein 10 (IP10) Biomarker Activity (AID 2283034); settings: primary human bronchial epithelial cells; actives raise or lower the signal
Outline: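 IP-10 quantified by ELISA in human primary bronchial epithelial cell cultures at 24 hours post-dosing. Gain or loss of signal fitted relative to DMSO; parallel SRB staining assessed overt cytotoxicity.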

[16] = read-out: Monokine induced gamma interferon (MIG), CXCL9 (gene 4283); experiment: BSK_BE3C_MIG: BioMAP Diversity Plus: BE3C Assay for Monokine induced gamma interferon (MIG) Biomarker Activity (AID 2283035); settings: primary human bronchial epithelial cells; actives raise or lower the signal
Outline: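 hu bronchial epithelial 1° cells, 24 h cpd; MIG by ELISA; bidirectional fit, DMSO = baseline.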

[17] = read-out: Transforming growth factor beta 1 (TGFb1), TGFB1 (gene 7040); experiment: BSK_BE3C_TGFb1: BioMAP Diversity Plus: BE3C Assay for Transforming growth factor beta 1 (TGFb1) Biomarker Activity (AID 2283036); settings: primary human bronchial epithelial cells; actives raise or lower the signal
Outline: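 ELISA readout of TGF-b1 from human lung bronchial epithelial primary cells, taken 24 h post-treatment. Gain or loss of signal fitted relative to DMSO baseline, with parallel SRB staining for overt cytotoxicity.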

[18] = read-out: Plasminogen activator inhibitor-1 (PAI1), SERPINE1 (gene 5054); experiment: BSK_BE3C_PAI1: BioMAP Diversity Plus: BE3C Assay for Plasminogen activator inhibitor-1 (PAI1) Biomarker Activity (AID 2283037); settings: primary human bronchial epithelial cells; actives raise or lower the signal
Outline: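 PAI-1 was measured by ELISA in human primary bronchial epithelial cultures 24 h after chemical dosing, with cytotoxicity checked by SRB total-protein staining in parallel cultures. Activity was fitted in both directions relative to DMSO.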

[19] = read-out: urokinase plasminogen activator (uPA), PLAU (gene 5328); experiment: BSK_BE3C_uPA: BioMAP Diversity Plus: BE3C Assay for urokinase plasminogen activator (uPA) Biomarker Activity (AID 2283038); settings: primary human bronchial epithelial cells; actives raise or lower the signal
Outline: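 ELISA for uPA on human primary bronchial epithelial cultures 24 h post-treatment, gain or loss against DMSO. Parallel SRB staining (0.1% after 10% TCA fixation, 560 nm) assessed overt cytotoxicity.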

[20] = read-out: Urokinase-type plasminogen activator receptor (uPAR), PLAUR (gene 5329); experiment: BSK_BE3C_uPAR: BioMAP Diversity Plus: BE3C Assay for Urokinase-type plasminogen activator receptor (uPAR) Biomarker Activity (AID 2283039); settings: primary human bronchial epithelial cells; actives raise or lower the signal
Outline: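 uPAR levels were measured by ELISA after 24 h compound treatment of primary human bronchial epithelial cells, fitted in both directions relative to DMSO. Parallel SRB staining served as the cytotoxicity read-out.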

Measured: AC50

O=C1c2ccccc2C(=O)N1SC(Cl)(Cl)Cl
active: [5] 34.9 µM | [9] 31.8 µM | [13] 30.6 µM | [15] 35 µM | [16] 35.7 µM | [17] 31.6 µM | [18] 20 µM | [19] 28.7 µM | [20] 34.7 µM
inactive: all other assays above

N#Cc1c(Cl)c(Cl)c(Cl)c(C#N)c1Cl
inactive: [3]
active: [1] 1.67 µM | [2] 2.06 µM | [4] 2.14 µM | [5] 4.1 µM | [6] 0.468 µM | [7] 0.911 µM | [8] 1.96 µM | [9] 1.72 µM | [10] 0.148 µM | [11] 1.81 µM | [12] 1.44 µM | [13] 1.7 µM | [14] 1.16 µM | [15] 2.35 µM | [16] 3.01 µM | [17] 3.94 µM | [18] 2.5 µM | [19] 1.69 µM | [20] 3.98 µM

CC(C)(C)C(O)C(Oc1ccc(Cl)cc1)n1cncn1 (configuration not stated)
active: [13] 24.2 µM
inactive: [1] | [2] | [3] | [4] | [5] | [6] | [7] | [8] | [9] | [10] | [11] | [12] | [13] | [14] | [15] | [16] | [17] | [18] | [19] | [20]

O=C(O)COc1ccc(Cl)cc1Cl
active: [20] 0.152 µM
inactive: all other assays above

Cc1cc(C)nc(NC(=O)NS(=O)(=O)c2ccccc2C(=O)OC2COC2)n1
inactive: all assays above

OCCOc1ccccc1
inactive: all assays above

O=[N+]([O-])c1c(Cl)c(Cl)c(Cl)c(Cl)c1Cl
active: [4] 30.9 µM | [6] 37.5 µM | [14] 19.3 µM
not listed: [3]
inactive: all other assays above

CCCN(CCOc1c(Cl)cc(Cl)cc1Cl)C(=O)n1ccnc1
active: [4] 32 µM | [7] 33.8 µM | [8] 29.8 µM | [9] 28.9 µM | [10] 12 µM | [13] 29.3 µM | [15] 29.9 µM | [18] 30.9 µM | [19] 32 µM
not listed: [3]
inactive: all other assays above

COP(=O)(OC)OC=C(Cl)Cl
active: [6] 9.8 µM | [7] 16.8 µM | [18] 20 µM | [20] 6.12 µM
not listed: [3]
inactive: all other assays above

COP(=S)(OC)Oc1ccc(SC)c(C)c1
active: [5] 3.97 µM | [8] 5.31 µM | [9] 23.2 µM | [20] 0.148 µM
not listed: [4]
inactive: all other assays above
